How the values were obtained:
Assay in all cases: PBM binding z-score (relative to random genomic background probes); higher = stronger binding; sequences stand for … in GC…GCGATTGACAGCGTAGAATGAAGG
[1] = test system: RARb homodimer (NR concentration 270 nM)
How it was run: (§1)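 Binding buffer was PBS pH 7.4 with 2% milk, 0.02% Triton X-100, 1 mM DTT, 0.2 mg/mL BSA and 0.4 mg/ml salmon testes DNA. In it, ligand-free nuclear receptor dimers were incubated 1 h on custom Agilent 4×180K protein-binding microarrays carrying double-stranded probes. Antibodies against each partner (one per run) detected binding, and z-scores were calculated against random background probes after regression normalization of scanned fluorescence.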

[2] = test system: RARg:RXRa (NR concentration 270 nM, RXRa partner concentration 90 nM)
How it was run: as §1

[3] = test system: RARg homodimer (NR concentration 270 nM)
How it was run: as §1

[4] = test system: RXRa DBDmut IVT, anti-RXR (DBD mutation: RXRa K156A/R161A, NR concentration 90 nM)
How it was run: as §1

[5] = test system: RXRa homodimer (NR concentration 180 nM)
How it was run: as §1

[6] = test system: THRa:RXRa (NR concentration 90 nM, RXRa partner concentration 90 nM)
How it was run: as §1

[7] = test system: THRa homodimer (NR concentration 90 nM)
How it was run: as §1

[8] = test system: VDR homodimer (NR concentration 270 nM)
How it was run: as §1

Sequence | PBM binding z-score [1] | PBM binding z-score [2] | PBM binding z-score [3] | PBM binding z-score [4] | PBM binding z-score [5] | PBM binding z-score [6] | PBM binding z-score [7] | PBM binding z-score [8]
ACAGACACGTGAGTGAAGGTAACTCAGCTGGACG | -0.372 | -0.114 | 0.0531 | -0.182 | 0.149 | -0.478 | -0.846 | -0.417
ATCTCTCGGTAAAGTTCAGTGAAAGATCGATAGA | 2.62 | 2.19 | 2.56 | 1.17 | 1.06 | 0.717 | 0.426 | 2.27
AGAATGAGGTTATACGAAGATCAGGGAAGAAAGT | 0.559 | 1.71 | 1 | 1.38 | 2.09 | 2.01 | 0.403 | 0.752
ATCGAAAGGTCGTTAGGTGAGTATACAGAAAGGC | 2.59 | 3.91 | 3.44 | 2.2 | 3.98 | 2.51 | 0.793 | 1.84
ATACCAAGGTGATCATGAGGTCGTTGATACTAAC | 1.85 | 2.23 | 1.18 | 1.08 | 1.75 | 3.55 | 2.94 | 3.15
TTACCTAGGTGAAAGGTCGTTGATGCACGCCTTG | 2.24 | 3.56 | 1.38 | 0.705 | 4.66 | 3.15 | 0.624 | 1.19
CGTCCAAGGTCAGAGATGTCAGTGAATGCCGAGT | 3.66 | 4.35 | 5.29 | 2.72 | 3.3 | 3.29 | 1.9 | 1.82
TCGAGTTGGTCAAAGGTCACACACTCGAAATGCG | 4.92 | 6.93 | 5.89 | 2.1 | 8.01 | 3.94 | 1.19 | 2.78
CCTACTGGGCCATTCAGAGGTCCTTGATCATATG | 0.208 | -0.0281 | -0.184 | -0.26 | -0.29 | -0.305 | -0.128 | -0.336
GCTAGTTGGTCAGTAATAGGTCACACACCGGTCG | 3.86 | 3.12 | 2.58 | 0.228 | 2.43 | 2.06 | 0.841 | 0.317
CCTGCTAGGCCAATGGTCAGCTAAAGCAGCTCGC | 0.323 | -0.216 | 0.173 | -0.154 | -0.899 | -0.489 | -0.709 | -0.962
CCTAGCAGGCCAATCTCGGTCACTCAAGGCTTGA | 1.46 | 0.504 | 1.24 | 0.398 | -0.123 | 1.92 | -0.183 | -0.29
GCTTACGGGTCAAAGGTTATATCATGAATAGAAT | 3.32 | 6.74 | 4.71 | 2.66 | 9.55 | 4.12 | 0.113 | 2.09
CAGCCTAGGTCAGGGCCAGTAAAGGAGGAACGTT | 2.33 | 2.7 | 3.44 | -0.0941 | 1.55 | 1.86 | 0.361 | -0.267
CGTACAAGGTCATAGGAGGTCAGTGAAGACAGAT | 5.45 | 6.72 | 7.17 | 4.16 | 6.75 | 5.49 | 3.23 | 4.19
TCTTGTTGGTCACGGAGGTCACACACGACGGGTA | 4.67 | 5.21 | 5.01 | 1.25 | 5.34 | 3.66 | 3.03 | 3.59
ATCTCTAGGTAACCAAGTTCAGCGAATGCCGAAC | 1.63 | 1.03 | 1.06 | 0.597 | 0.733 | 1.51 | 0.797 | 2.79
ACTTACGGGTCAACGAGGTTAGAGCACGCGTATA | 3.62 | 5.52 | 5.15 | 2.34 | 5.87 | 3.7 | 0.878 | 2.6
TATACAGGGTCAAAGGCCAGATTACGAATGTCGA | 3.49 | 5.72 | 4.99 | 3.29 | 6.99 | 3.6 | 0.972 | 2.54
AGTCGAAGTTCACTAGGTAACGTAAGATTCAGCT | 1.74 | 2.29 | 2.93 | 3.45 | 1.6 | 1.05 | -0.0118 | 2.7
CACACTAGGTCACGAAAGGTCAAAGTCGAATGAC | 5.91 | 7.95 | 8.87 | 2.87 | 8.16 | 5.26 | 3.18 | 3.49
TAGCCTCGGTCATGGGCCAGTATACCACGCGAAC | 1.72 | 1.72 | 2.42 | -1.4 | 0.378 | 0.05 | -0.217 | -0.408
GATACAGTGTCAGCTAGAGGCCAGAGTATGGAAA | 1.01 | 2.09 | 0.824 | -0.492 | 0.242 | 0.131 | -0.254 | -0.198
TCGAGTAGGTTACCAATGGGGCGTTCAGCTTTCT | 0.227 | 0.184 | 0.225 | 0.454 | 0.239 | -0.0946 | -0.39 | -0.531
CCGACTGGGCCATCAGGTCATTGATATCAACGTT | 2.62 | 2.06 | 1.8 | 0.194 | 1.38 | 3.17 | 2.95 | 1.67
TGAATGATGTTAAAGATCAGGGAACGTGGCGTCG | -0.832 | 0.221 | 0.133 | -0.892 | 0.495 | -0.238 | -0.77 | -0.0105
CGAACGAGGGCATGAGTTGAAAGCAAATGCCGAT | 0.836 | 1.52 | 1.57 | 2.22 | 1.19 | 1.37 | -0.313 | 1.57
TCATATAGGTAAAGGCGAAAGTCGAACGATATGA | -0.012 | 0.425 | 0.439 | 0.563 | 0.727 | -0.186 | -0.507 | -0.251

— the supplement of paper PMC6555819
